Measurements reported in PubChem BioAssay (Tox21).
Values without a mark were called inactive. Records with an inconclusive call do not appear. Active and inactive are the calls of the source. Unless noted, calls follow the shape of the dose curve; as a rule, active = well fitted inhibition curve with a large enough effect in the repeat runs (not every such curve was filed as active); inconclusive = weak or mixed curves; inactive = flat fitted curve, though single readings scatter.

system: not listed separately; assay: qHTS assay to identify small molecule agonists of the TGF-beta/Smad signaling pathway (AID 1346859; active = well fitted activation curve with a large enough effect in the signal ratio in the repeat runs, not every such curve was filed as active; the % refers to the signal ratio); conditions: SBE-bla HEK293T, TGF-beta/Smad beta-lactamase reporter, 5 h; series mostly up to 76.8 µM; activation: at the top concentration
How it was run: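 SBE-bla HEK 293T, 4,000 cells/well, plated o/n; cpd in DMSO, 5 hr, 37 C/5% CO2; B/G FRET substrate 2 hr RT; ex 405, em 460/530 nm.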
% is scaled to controls: 0 for no effect and ±100 for the full control effect.

SMILES | activation
CCC(Cl)C(Cl)C(Cl)CC(Cl)C(Cl)C(C)Cl (stereo not given) | 3.29%
COC(=O)C1=C(C)NC(C)=C(C(=O)OCCc2ccc(N3CCN(C(c4ccccc4)c4ccccc4)CC3)cc2)C1c1cccc([N+](=O)[O-])c1 (stereo not given) | -1.14% [at 35.3 µM]
CCCCCCCCCCCCCCCC(=O)OC[C@H](O)[C@H]1OC(=O)C(O)=C1O | 0.784%
N#CSc1ccc(N)c([N+](=O)[O-])c1 | -1.24%
COc1cc(-c2ccc(N=C=O)c(OC)c2)ccc1N=C=O | 2.17% [at 35.3 µM]
CNC(=O)c1ccccc1 | 0.494%
O=C(O)c1c(Cl)cccc1Cl | -2.57%
NNC(=O)c1cccc(C(=O)NN)c1 | -0.318%
CCCCCCCCCCCCCCCS(=O)(=O)Oc1ccccc1 | 5.72% [at 35.3 µM]
C1CCCC1 | 2.03%
NNc1nc(-c2ccc(N)cc2)cs1 | -0.126%
O=c1cccccc1O | 7.59%
Nc1c(Cl)cc(Cl)cc1Cl | -1.67%
Cc1cccc(S(=O)(=O)O)c1C | 1.24%
CCCCCCCC(=O)[O-].CCCCCCCC(=O)[O-].[Zn+2] | -9.63% [at 35.3 µM]
Cc1ccc(O)c2ncccc12 | 4.56% [at 35.3 µM]

SMILES | activation
CCCCCOc1ccccc1/C(=C\SC)n1ccnc1 | -5.1% [at 35.3 µM]
C/C=C(\C)C(=O)OCc1ccccc1 | 1.77%
CSc1cnc(C)cn1 | 0.698% [at 200 µM]
O=C(O)c1ccc(Cl)c(Cl)c1 | -6.41%
CN(C)CCCOC1(Cc2ccccc2)CCCCCC1 | 0.335% [at 35.3 µM]
O=CC=C(c1ccccc1)c1ccccc1 | 3.11%
CC(=O)SC[C@@H](Cc1ccccc1)C(=O)NCC(=O)OCc1ccccc1 | 5.13% [at 35.3 µM]
CCCCN(CCCC)C(=O)N(CCCC)CCCC | 2.74%
Cc1cc(O)c(Cl)c(C)c1Cl | -2.24%
O=C(c1ccc(O)cc1O)c1ccc(O)cc1O | -12.9%
Oc1ccc2c(c1)-c1ccccc1C2 | 0.595%
O=C1CCCCCN1SSN1CCCCCC1=O | 2.6%
CCC(C)(C)C1CCCCC1OC(C)=O (stereo not given) | -0.763%
CC(C)(C)C(=O)OCOC(=O)[C@@H]1N2C(=O)[C@@H](NC(=O)[C@H](N)c3ccccc3)[C@H]2SC1(C)C | 0.545% [at 35.3 µM]
c1ccc(CSCc2ccccc2)cc1 | -9.21%

biological target: Thyrotropin-releasing hormone receptor (Homo sapiens) (UniProt P34981); assay: qHTS assay to identify small molecule antagonists of the thyrotropin-releasing hormone receptor (TRHR) signaling pathway (AID 1346877); conditions: TRHR-HEK293, TRH-induced calcium fluorescence, antagonist mode; series mostly up to 51.3 µM; activity, negative = inhibition: at the top concentration; also: potency is read from the fitted curve at half-maximal effect
How it was run: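 Antagonist mode: after a 5 min room-temperature compound exposure, cells were stimulated with 1 nM (final) TRH. Dye-loaded TRHR-HEK293 cells were used, and calcium-dependent fluorescence was followed for 3 min, with 15-point titrations run in triplicate.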

Chain of Thyrotropin-releasing hormone receptor (Homo sapiens) (P34981 whole entry, looked up): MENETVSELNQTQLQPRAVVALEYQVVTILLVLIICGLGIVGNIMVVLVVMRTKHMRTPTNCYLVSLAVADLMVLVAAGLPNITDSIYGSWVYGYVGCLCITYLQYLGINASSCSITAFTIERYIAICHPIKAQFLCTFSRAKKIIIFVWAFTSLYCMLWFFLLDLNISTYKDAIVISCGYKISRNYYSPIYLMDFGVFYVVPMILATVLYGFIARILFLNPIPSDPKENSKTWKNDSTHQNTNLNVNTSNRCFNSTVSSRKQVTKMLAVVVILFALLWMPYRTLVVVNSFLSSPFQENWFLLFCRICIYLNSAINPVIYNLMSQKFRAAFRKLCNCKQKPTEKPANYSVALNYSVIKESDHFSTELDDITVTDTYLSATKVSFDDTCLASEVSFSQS

SMILES | activity, negative = inhibition | Potency
CCC(Cl)C(Cl)C(Cl)CC(Cl)C(Cl)C(C)Cl (stereo not given) | -0.701% | –
COc1cc(-c2ccc(N=C=O)c(OC)c2)ccc1N=C=O | 0.482% [at 23.6 µM] | –
NNC(=O)c1cccc(C(=O)NN)c1 | 2.93% | –
CCCCCCCCCCCCCCCS(=O)(=O)Oc1ccccc1 | -3.46% [at 23.6 µM] | –
Cc1cccc(S(=O)(=O)O)c1C | 3.26% | –
Cc1ccc(O)c2ncccc12 | – | 5.23 µM (active)
CCCCCOc1ccccc1/C(=C\SC)n1ccnc1 | 1.68% [at 23.6 µM] | –
CSc1cnc(C)cn1 | 0.263% [at 133 µM] | –
CN(C)CCCOC1(Cc2ccccc2)CCCCCC1 | -1.36% [at 23.6 µM] | –
CCOC(=O)O[C@]1(C(=O)OCCl)CC[C@H]2[C@@H]3CCC4=CC(=O)C=C[C@]4(C)[C@H]3[C@@H](O)C[C@@]21C | 5.68% [at 23.6 µM] | –
CN(C)[C@@H]1C(=O)C(C(N)=O)=C(O)[C@@]2(O)C(=O)C3=C(O)c4c(O)ccc(Cl)c4[C@@H](O)[C@H]3C[C@@H]12 | -3.59% [at 23.6 µM] | –
O=CC=C(c1ccccc1)c1ccccc1 | -18.2% | –
Cc1cc(O)c(Cl)c(C)c1Cl | -8.41% | –
O=C(c1ccc(O)cc1O)c1ccc(O)cc1O | – | inactive
Oc1ccc2c(c1)-c1ccccc1C2 | 6.2% | –
O=C1CCCCCN1SSN1CCCCCC1=O | 0.592% | –
CC(C)=CCOc1ccc(/C=C/C(=O)c2ccc(OCC=C(C)C)cc2OCC(=O)O)cc1 | -7.61% [at 23.6 µM] | –
CC(C)(C)C(=O)OCOC(=O)[C@@H]1N2C(=O)[C@@H](NC(=O)[C@H](N)c3ccccc3)[C@H]2SC1(C)C | 3.6% [at 23.6 µM] | –
c1ccc(CSCc2ccccc2)cc1 | -4.59% | –
